Reference: PubChem BioAssay AID1159580 (chemical genetic matrix, 2015)
The whole screen tested about 5,500 compounds, of which about 2,000 (36%) were called active. About 18% were inconclusive and are not listed. No stated cut-off is given here; in the data, active means normalized growth mostly below about 0.91 (no sharp cut-off); inconclusive means no clear call, values can overlap the other calls; inactive means mostly above about 0.92. The list shows a part of the results.

Test: chemical genetic growth profiling, strain panel (AID 1159580);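 further: tested at 20 µM; growth read once vehicle control cultures reached saturation at 30 °C; 1 = growth at the plate median or of vehicle wells; lower values mean less growth of the strain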
Conditions: S. cerevisiae deletion strains, growth OD
[1] = locus YHR030C, strain SLT2, active compounds read low
[2] = locus YHR079C, strain IRE1, active compounds read low
[3] = locus YJL095W, strain BCK1, active compounds read low
[4] = locus YJR066W, strain TOR1, active compounds read low
[5] = locus YLR113W, strain HOG1, active compounds read low
[6] = locus YNL183C, strain NPR1, active compounds read low
[7] = locus YOR231W, strain MKK1, active compounds read low
[8] = locus YPL256C, strain CLN2, active compounds read low

Measured: normalized growth

COc1cc(/C=C/C(=O)N2CCC=CC2=O)cc(OC)c1OC
inactive: locus YAL021C, strain ccr4, active compounds read low 0.948 | locus YAL026C, strain drs2, active compounds read low 1 | locus YAL030W, strain snc1, active compounds read low 1 | locus YBL061C, strain skt5, active compounds read low 0.993 | locus YBR009C, strain hhf1, active compounds read low 1.06 | locus YBR023C, strain chs3, active compounds read low 0.994 | locus YBR171W, strain sec66, active compounds read low 0.995 | locus YBR231C, strain swc5, active compounds read low 1.01 | locus YBR279W, strain paf1, active compounds read low 0.968 | locus YCL011C, strain gbp2, active compounds read low 1 | locus YCL016C, strain dcc1, active compounds read low 1.01 | locus YCL061C, strain MRC1, active compounds read low 1.01 | locus YCL069W, strain vba3, active compounds read low 0.998 | locus YCR088W, strain abp1, active compounds read low 0.996 | locus YDL005C, strain med2, active compounds read low 1 | locus YDL040C, strain nat1, active compounds read low 0.996 | locus YDR001C, strain nth1, active compounds read low 0.992 | locus YDR069C, strain doa4, active compounds read low 0.996 | locus YDR137W, strain rgp1, active compounds read low 0.856 | locus YDR159W, strain sac3, active compounds read low 1.08 | locus YDR195W, strain ref2 1.06 | locus YDR297W, strain sur2, active compounds read low 0.997 | locus YDR334W, strain swr1, active compounds read low 1.01 | locus YDR335W, strain msn5, active compounds read low 1 | locus YDR392W, strain spt3, active compounds read low 0.886 | locus YEL003W, strain gim4, active compounds read low 1 | locus YEL037C, strain rad23, active compounds read low 0.998 | locus YEL061C, strain CIN8 (second series), active compounds read low 0.996 | locus YER015W, strain faa2, active compounds read low 1.01 | locus YER016W, strain bim1, active compounds read low 1.02 | locus YER111C, strain swi4, active compounds read low 1.01 | locus YER155C, strain BEM2 (second series), active compounds read low 1.06 | locus YFR010W, strain ubp6, active compounds read low 0.99 | locus YGL167C, strain pmr1, active compounds read low 1 | locus YGL173C, strain kem1, active compounds read low 0.995 | locus YGL227W, strain vid30, active compounds read low 1.01 | locus YGL240W, strain doc1, active compounds read low 1.08 | locus YGL253W, strain hxk2, active compounds read low 0.984 | locus YHR013C, strain ard1, active compounds read low 0.938 | locus YHR027C, strain rpn1, active compounds read low 0.995 | [1] 0.935 | [2] 0.953 | locus YHR142W, strain chs7, active compounds read low 0.944 | locus YJL092W, strain hpr5, active compounds read low 0.994 | locus YJL095W, strain BCK1 (second series), active compounds read low 1.01 | [3] 0.97 | locus YJL115W, strain asf1, active compounds read low 1.03 | locus YJL129C, strain trk1, active compounds read low 0.994 | locus YJL154C, strain vps35, active compounds read low 0.998 | locus YJL164C, strain tpk1, active compounds read low 0.979 | locus YJL166W, strain qcr8, active compounds read low 1 | locus YJL187C, strain SWE1, active compounds read low 0.996 | [4] 0.883 | locus YKL160W, strain elf1, active compounds read low 0.918 | locus YKR026C, strain gcn3, active compounds read low 0.986 | locus YKR091W, strain srl3, active compounds read low 1 | locus YLL001W, strain dnm1, active compounds read low 1.01 | locus YLL026W, active compounds read low 1.01 | locus YLL041C, strain sdh2, active compounds read low 0.992 | locus YLR027C, strain aat2, active compounds read low 0.988 | [5] 0.941 | locus YLR221C, strain rsa3, active compounds read low 0.97 | locus YLR258W, strain gsy2, active compounds read low 1.03 | locus YLR262C, strain YPT6 (second series), active compounds read low 0.886 | locus YLR320W, strain mms22, active compounds read low 1.01 | locus YLR342W, strain FKS1, active compounds read low 0.998 | locus YLR357W, strain rsc2, active compounds read low 1.13 | locus YLR370C, strain arc18, active compounds read low 0.986 | locus YLR384C, strain iki3, active compounds read low 1 | locus YML120C, strain ndi1, active compounds read low 0.972 | locus YMR058W, strain fet3, active compounds read low 0.993 | locus YMR125W, strain sto1, active compounds read low 1.07 | locus YMR129W, active compounds read low 1.01 | locus YMR205C, strain PFK2, active compounds read low 1.06 | locus YMR231W, strain pep5, active compounds read low 0.998 | locus YNL071W, strain lat1, active compounds read low 0.975 | [6] 0.93 | locus YNL209W, strain ssb2, active compounds read low 0.997 | locus YNL248C, strain rpa49, active compounds read low 0.972 | locus YNL322C, strain KRE1 (second series), active compounds read low 1.02 | locus YNR049C, strain mso1, active compounds read low 0.999 | locus YOR001W, strain rrp6, active compounds read low 0.945 | locus YOR070C, strain gyp1, active compounds read low 1.02 | locus YOR080W, strain dia2, active compounds read low 1.01 | locus YOR083W, strain WHI5, active compounds read low 0.951 | locus YOR106W, strain vam3, active compounds read low 0.964 | [7] 0.954 | locus YOR265W, strain rbl2, active compounds read low 0.996 | locus YOR270C, strain vph1, active compounds read low 0.976 | locus YOR290C, strain snf2, active compounds read low 0.969 | locus YPL051W, strain arl3, active compounds read low 0.966 | locus YPL078C, strain atp4, active compounds read low 0.939 | locus YPL106C, strain sse1, active compounds read low 1.01 | locus YPL240C, strain hsp82, active compounds read low 1.01 | [8] 0.964

COc1cc(N2C(=O)C=CC2=O)cc(OC)c1OC
active: locus YDL214C, strain PRR2, active compounds read low 0.159 | locus YDR477W, strain SNF1, active compounds read low 0.176 | locus YER123W, strain YCK3, active compounds read low 0.289 | locus YER133W, strain GLC7, active compounds read low 0.226 | locus YFR019W, strain FAB1, active compounds read low 0.378 | locus YGR040W, strain KSS1, active compounds read low 0.191 | locus YGR052W, strain FMP48, active compounds read low 0.156 | [1] 0.385 | locus YHR082C, strain KSP1, active compounds read low 0.147 | [3] 0.302 | locus YJL128C, strain PBS2, active compounds read low 0.553 | [4] 0.133 | locus YKL203C, strain TOR2, active compounds read low 0.357 | [5] 0.156 | [6] 0.143 | locus YOR119C, strain RIO1, active compounds read low 0.311 | [8] 0.129
inactive: locus YAR019C, strain CDC15, active compounds read low 0.924 | locus YBL105C, strain PKC1, active compounds read low 0.958 | locus YBR135W, strain CKS1, active compounds read low 0.95 | locus YBR136W, strain MEC1, active compounds read low 0.935 | locus YBR160W, strain CDC28, active compounds read low 0.958 | locus YDL017W, strain CDC7, active compounds read low 0.975 | locus YDL028C, strain MPS1, active compounds read low 0.958 | locus YDL108W, strain KIN28, active compounds read low 0.952 | locus YDL132W, strain cdc53, active compounds read low 0.94 | locus YDR052C, strain DBF4, active compounds read low 0.959 | locus YDR054C, strain cdc34, active compounds read low 0.947 | locus YDR226W, strain ADK1, active compounds read low 0.928 | locus YFL009W, strain cdc4, active compounds read low 0.968 | locus YFL029C, strain CAK1, active compounds read low 0.915 | locus YFR003C, strain YPI1, active compounds read low 0.989 | locus YFR028C, strain CDC14, active compounds read low 0.928 | locus YGR092W, strain DBF2, active compounds read low 0.967 | [2] 0.955 | locus YIL147C, strain SLN1, active compounds read low 0.982 | locus YJR016C, strain ILV3, active compounds read low 0.973 | locus YKL048C, strain ELM1, active compounds read low 0.947 | locus YKL193C, strain SDS22, active compounds read low 0.939 | locus YMR001C, strain CDC5, active compounds read low 0.928 | locus YMR205C, strain PFK2 (second series), active compounds read low 0.941 | locus YMR277W, strain FCP1, active compounds read low 0.926 | locus YNL006W, strain LST8, active compounds read low 1 | locus YNL020C, strain ARK1, active compounds read low 0.96 | locus YNL161W, strain CBK1, active compounds read low 0.961 | locus YNL207W, strain RIO2, active compounds read low 0.968 | locus YNL222W, strain SSU72, active compounds read low 0.943 | locus YNL307C, strain MCK1 (second series), active compounds read low 0.67 | locus YOL078W, strain AVO1, active compounds read low 0.93 | locus YOR061W, strain CKA2, active compounds read low 0.942 | [7] 0.92 | locus YOR329C, strain SCD5, active compounds read low 0.991 | locus YPL209C, strain IPL1, active compounds read low 0.964 | locus YPR025C, strain CCL1, active compounds read low 0.95 | locus YPR106W, strain ISR1, active compounds read low 0.924 | strain NNK1, active compounds read low 0.977 | strain TSCII, active compounds read low 0.933
